# According to PubChem BioAssay:
# Biological target: Dickkopf-related protein 1 (Homo sapiens) (UniProt O94907)
# Test: small molecules binding DKK1 protein – biochemical, small-molecule microarray, 635 nm fluorescence scan, primary screen (AID 1106);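 note: score merges emission near 667 nm with signal to noise over three replicate slides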
# Conditions: higher = more signal
# Chain of Dickkopf-related protein 1 (Homo sapiens) (O94907 whole entry, looked up): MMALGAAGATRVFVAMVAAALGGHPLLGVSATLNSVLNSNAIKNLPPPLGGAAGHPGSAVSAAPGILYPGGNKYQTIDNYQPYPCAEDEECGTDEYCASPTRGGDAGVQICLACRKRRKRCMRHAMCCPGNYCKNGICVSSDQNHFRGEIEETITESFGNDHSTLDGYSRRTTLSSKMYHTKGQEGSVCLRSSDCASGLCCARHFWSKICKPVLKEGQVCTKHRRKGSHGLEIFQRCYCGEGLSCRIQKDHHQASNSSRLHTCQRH
row,SMILES,composite z-score
1,Cc1ccc(S[C@]2(C(=O)NCCN3CCOCC3)CC(=O)N(Cc3ccccc3Cl)[C@@H]2c2ccc(CO)cc2)cc1,-0.844
2,C[C@@]1([C@@H](NC(=O)c2ccccc2)c2ccc(-c3ccccc3)cc2)C[C@H]1C1CCCCC1,-0.932
3,COc1ccc(COC2OC[C@]3(C)[C@H]4C5=C(CN3C(=O)OC(C)(C)C)[C@H](C)C(CO)C(CO)C5CC[C@@H]24)cc1 (stereo not given in full),-0.432
4,C=C(/C(=C/C[C@@H](OC(C)=O)c1ccc(OCCO)cc1)c1cnc2ccccc2c1)C(C)C,0.218
5,C=CCOC(=O)[C@@H]1[C@H]2C(=O)O[C@H](c3ccccc3)[C@H](c3ccccc3)N2[C@H](c2ccc(OCCOC(=O)[C@@H]3C[C@@H]4C(=O)N[C@@H](Cc5ccccc5)C(=O)N4[C@@H]3c3ccc(O)cc3)cc2)[C@@]12C(=O)Nc1ccc(I)cc12,1.03
6,CCCCCC1=C2CNC(CCC)(C(=O)OC)C=C2C(C)C1=O (stereo not given),-0.793
7,C=C(C)C1C(=C)CN([C@H](CO)c2ccccc2)C1=O (stereo not given in full),-0.153
8,O=C1C2C=CC(C(O)c3ccc(F)cc3)N(Nc3ccccc3F)C2C(=O)N1c1ccccc1 (stereo not given),-0.868
9,CCOc1cc(C(O)C2C=CC3C(=O)N(c4ccccc4)C(=O)C3N2Nc2ccccc2)ccc1O (stereo not given),-0.832
10,CCCCCN1CC=CC23O[C@@H]4/C=C\CCCOC(=O)C4[C@H]2C(=O)N(C(CO)C(C)C)[C@@H]3C1=O (stereo not given in full),-0.148
11,CC(CO)N1C(=O)[C@@H]2C3C(=O)OCCC/C=C\[C@H]3OC23C=CCN(c2ccc4ccccc4c2)C(=O)[C@@H]13 (stereo not given in full),-1.17
12,COCCCNC(=O)C1N=C(c2ccc(OCCCO)cc2)N(c2ccccc2)O1 (stereo not given),0.383
13,COCCOC(=O)N1C(=O)[C@@]2(c3cc(C#CCCO)ccc31)[C@H](C(=O)N1CCN(c3ncccn3)CC1)[C@H]1C(=O)O[C@H](c3ccccc3)[C@H](c3ccccc3)N1[C@@H]2c1ccccc1OCCO,0.547
14,CS(=O)(=O)CCOC(=O)C1=CC(CCCO)=CC(c2ccc(CN3CCCC3)cc2)N(Cc2cc3c(cc2Br)OCO3)C=C1C(=O)OCCS(C)(=O)=O (stereo not given),0.232
15,CCOC(=O)[C@H]1CC=C2CC1C(=O)N1CCC[C@@H]1[C@@H]2O[Si](C)(C)C(C)(C)C (stereo not given in full),-0.177
16,COC(=O)[C@@]1(Cc2ccccc2)[C@H]2c3cc(C(=O)N4CCCC4)n(Cc4cccc5ccccc45)c3C[C@H]2CN1C(=O)c1ccccc1,-0.922
17,CC(C)(C)OC(=O)CC[C@]1(C(=O)NCC(O)CO)COC(c2ccc(OCCCO)cc2)=N1 (stereo not given in full),-1.01
18,CCc1oc(CC[C@@H](CO)NC(=O)NCCn2cc(C3(O)CCCCC3)nn2)c(C(=O)OC)c1C(=O)OC,0.887

row,SMILES,composite z-score
1,COCCOC(=O)N1C(=O)[C@@]2(c3cc(C#Cc4ccc(OC)cc4)ccc31)[C@H](C(=O)N1CCCCCCC1)[C@H]1C(=O)O[C@H](c3ccccc3)[C@H](c3ccccc3)N1[C@@H]2c1ccc(OCCO)cc1,1.76
2,O=C(NCc1ccccc1)[C@@H]1c2ccccc2C(=O)N(CC23CC4CC(CC(C4)C2)C3)[C@H]1c1ccc(CO)cc1,0.593
3,COC(=O)[C@@]1(Cc2ccc(OC)cc2)[C@H]2c3cc(C(=O)N(C)C)n(Cc4cccc5ccccc45)c3C[C@H]2CN1C(=O)c1ccccc1,0.208
4,COc1ccc(C(O)C2C=CC3C(=O)N(c4ccccc4)C(=O)C3N2Nc2ccccc2F)cc1OCc1ccccc1 (stereo not given),-0.633
5,COc1ccc(CCNC(=O)[C@@]2(C)c3ccccc3C(=O)N(Cc3cc(F)cc(C(F)(F)F)c3)[C@H]2c2ccc(CO)cc2)cc1,-0.434
6,O=C1OCCC/C=C\[C@H]2OC34C=CCN(CCN5CCOCC5)C(=O)[C@H]3N(CCCO)C(=O)[C@@H]4C12 (stereo not given in full),-0.298
7,COc1cc2c(cc1OC)CN(C(=O)[C@H]1[C@@H]3C(=O)O[C@@H](c4ccccc4)[C@@H](c4ccccc4)N3[C@@H](c3ccc(O)cc3)[C@]13C(=O)Nc1ccc(C#CC4=CCCCC4)cc13)CC2,0.779
8,C=CC[C@]12N=C(c3ccc(OCCCO)cc3)O[C@H]1c1ccccc1N(Cc1ccccc1)C2=O,0.378
9,CN1C(=O)C2C=CC(C(O)c3ccccc3)N(Nc3ccccc3)C2C1=O (stereo not given),-1.22
10,COc1ccc([C@H]2C[C@H]3C(Br)=C[C@@H]2C(=O)[C@]32CO2)cc1,1.03
11,CC(C)C(CO)N1C(=O)[C@@H]2[C@H]3C(=O)OCC=C[C@H]3OC23C=CCN(C(C)C)C(=O)[C@@H]13 (stereo not given in full),0.254
12,CCCCCN1CC=CC23O[C@@H]4/C=C\CCCOC(=O)C4[C@H]2C(=O)N(CCCO)[C@@H]3C1=O (stereo not given in full),-0.663
13,CCCC[C@@H]1C[C@H]1[C@@H](NC(=O)c1ccco1)c1ccc(C(=O)OC)cc1,-0.633
14,C=CCOC(=O)[C@H]1[C@@H]2C(=O)O[C@@H](c3ccccc3)[C@@H](c3ccccc3)N2[C@@H](c2ccc(OCCOC(=O)[C@@H]3C[C@@H]4C(=O)N[C@@H](CCCCN(C)C)C(=O)N4[C@@H]3c3ccc(O)cc3)cc2)[C@]12C(=O)Nc1ccc(I)cc12,1.06
15,CN1C(=O)[C@]2(Cc3ccccc3)N=C(c3ccc(OCCCO)cc3)O[C@@H]2c2ccccc21,0.505
16,CN(C)CCCNC(=O)[C@@]1(c2ccc([N+](=O)[O-])cc2)CC(=O)N(C2CCCCC2)[C@@H]1c1ccc(CO)cc1I,-0.212
17,COCC(=C=CC[C@@H](O)c1ccccc1OCCO)C[C@@H](O)c1cc(Cl)cc(Cl)c1O,0.317
